Our source for the AC50 and outcome values is PubChem BioAssay (EPA / NIEHS).

Results filed as inconclusive are left out. Active and inactive are the calls of the source. How the source made its calls: active means hit-call score of the fitted dose curve at least 0.9, where 1 is the maximum; inconclusive means response in the unintended direction; inactive means score below 0.9.

rat Adrenergic Receptor, Beta (Adrb), Non-selective Binding, Adrb1 (gene 24925), sequence (P18090 whole entry, looked up): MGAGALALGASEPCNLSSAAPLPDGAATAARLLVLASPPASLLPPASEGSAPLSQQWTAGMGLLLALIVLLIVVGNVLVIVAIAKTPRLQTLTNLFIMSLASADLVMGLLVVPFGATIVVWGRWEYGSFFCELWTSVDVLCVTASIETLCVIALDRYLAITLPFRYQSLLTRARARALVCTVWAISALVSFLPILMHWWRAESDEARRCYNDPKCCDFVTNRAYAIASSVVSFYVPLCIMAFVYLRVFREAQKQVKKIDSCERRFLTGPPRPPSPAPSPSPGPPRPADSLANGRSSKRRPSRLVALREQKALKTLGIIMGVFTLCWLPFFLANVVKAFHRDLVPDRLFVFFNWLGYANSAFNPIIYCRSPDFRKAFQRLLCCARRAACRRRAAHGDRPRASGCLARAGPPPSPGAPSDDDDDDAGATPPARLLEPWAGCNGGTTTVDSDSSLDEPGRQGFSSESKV

The first test deals with guinea pig Serotonin, 5-Hydroxytryptamine Receptor 4 (5HT4), HTR4 (gene 100135548) (UniProt O70528). Kind of test: NVS_GPCR_g5HT4: NovaScreen (NVS) G Protein-Coupled Receptor Assay for guinea pig Serotonin, 5-Hydroxytryptamine Receptor 4 (5HT4) (AID 2283294). In a few lines: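 Guinea pig striatal membranes; radioligand competitive displacement, filtration and scintillation counting after 1 h. Primary screen in duplicate at 25 uM; actives then tested in concentration series; loss of binding signal fitted relative to DMSO.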
guinea pig Serotonin, 5-Hydroxytryptamine Receptor 4 (5HT4), HTR4 (gene 100135548), sequence (O70528 whole entry, looked up): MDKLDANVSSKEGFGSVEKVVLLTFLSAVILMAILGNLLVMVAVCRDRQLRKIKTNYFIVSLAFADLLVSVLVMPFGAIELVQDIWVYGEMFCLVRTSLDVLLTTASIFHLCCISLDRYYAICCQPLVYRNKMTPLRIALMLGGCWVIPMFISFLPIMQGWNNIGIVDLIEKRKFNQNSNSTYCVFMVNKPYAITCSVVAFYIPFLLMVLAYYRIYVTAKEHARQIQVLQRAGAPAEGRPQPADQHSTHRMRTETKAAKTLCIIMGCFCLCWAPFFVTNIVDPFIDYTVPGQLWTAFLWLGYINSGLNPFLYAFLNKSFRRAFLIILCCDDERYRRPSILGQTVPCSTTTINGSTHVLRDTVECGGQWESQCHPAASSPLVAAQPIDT
With `NCc1cccc(C2CCN(C(=O)c3ccc(C#Cc4ccccc4F)o3)CC2)c1`, the AC50 – broadly, the midpoint of the concentration-response curve, whichever way the signal moves – was 17.6 µM (active).

As for `CCN(Cc1cccnc1)C(=O)c1cccc(Cl)c1[C@]1(C)C(=O)N(Cc2ccc(OC)cc2OC)c2ccc(Cl)cc21`, the AC50 was 15 µM (active).

As for `Clc1cc(Cl)c2c(c1)N=C1CCCCCN1C2`, the concentration at half-maximal activity (AC50) was 5.45 µM (active).

In the case of `COc1ccc2cc(S(=O)(=O)N[C@H](CC(=O)N[C@H](Cc3ccc(CN4[C@H](C)CCC[C@@H]4C)cc3)C(=O)N(C)C(C)C)c3ccc4c(c3)OCO4)ccc2c1`, the AC50 was 16.8 µM (active).

`COc1cc(C(=O)NC2CCN(C)CC2)ccc1Nc1ncc2c(n1)N(C1CCCC1)CC(F)(F)C(=O)N2C`: the half-maximal activity concentration (AC50) is 8.4 µM (active).

Consider `O=C1c2ccccc2C(=O)N1CCc1noc(-c2ccc(CN3CCCCCC3)s2)n1`, for which the half-maximal activity concentration (AC50) was 4 µM (active).

Turning to `CN(C[C@@H](CC[N+]12CCC(C3CCCCC3)(CC1)CC2)c1ccc(Cl)c(Cl)c1)C(=O)c1cc(C(F)(F)F)cc(C(F)(F)F)c1`, the AC50 was 8.02 µM (active).

Consider `CCOC(=O)O[C@H](C)OC(=O)c1ccc2c(c1)cc(C(=O)NC1CCN(C(C)C)CC1)n2Cc1cc(-c2ccc(Cl)s2)on1`, for which the AC50 was 23.6 µM (active).

On to `Cc1occc1C(=O)Nc1ccc(C(=O)N2CCC(F)(F)/C(=C\C(=O)N3CCC(N4CCCCC4)CC3)c3ccccc32)cc1`, for which the half-maximal activity concentration (AC50) was 0.579 µM (active).

Consider `O=c1[nH]sc2ccccc12`, for which the half-maximal activity concentration (AC50) was 33.7 µM (active).

`CN(C)c1ccc(C(=C2C=CC(=[N+](C)C)C=C2)c2ccc(N(C)C)cc2)cc1`: the AC50 is 7.22 µM (active).

As to `C[C@]12CC[C@@H]3c4ccc(O)cc4CC[C@H]3[C@@H]1CCC2=O`, the outcome was inactive.

With `CC/C(=C(/CC)c1ccc(O)cc1)c1ccc(O)cc1`, the concentration at half-maximal activity (AC50) is 39.4 µM (active).

For `COc1cccc([C@H](O)C2CCN(CCc3ccc(F)cc3)CC2)c1OC`, the half-maximal activity concentration (AC50) is 25 µM (active).

Turning to `Cc1cc2c(cc1C(F)(F)F)N(C(=O)Nc1ccc(Oc3cccnc3C)nc1)CC2`, the half-maximal activity concentration (AC50) is 5.92 µM (active).

With `CCCCCCCCCCCC[N+](C)(C)C`, the AC50 is 17.9 µM (active).

For the compound `CN(C)C(=O)C1(N2CCCCC2)CCN(CC[C@@]2(c3ccc(Cl)c(Cl)c3)CN(C(=O)c3ccccc3)CCO2)CC1`, the concentration at half-maximal activity (AC50) is 23.6 µM (active).

In another test the target is rat Adrenergic, Alpha 1A Receptor (Adra1A), Adra1a (gene 29412) (UniProt P43140). Kind of test: NVS_GPCR_rAdra1A: NovaScreen (NVS) G Protein-Coupled Receptor Assay for rat Adrenergic, Alpha 1A Receptor (Adra1A) (AID 2283296). The protocol: NVS_GPCR_rAdra1A is a biochemical, single-readout assay that uses extracted gene-proteins from Rat cortical membranes (pretreated with chlorethyl clonidine-CEC) in a tissue-based cell-free assay. Measurements were taken 1 hour after chemical dosing in a 48-well plate.NVS_GPCR_rAdra1A is one of one assay component(s) measured or calculated from the NVS_GPCR_rAdra1A assay. It is designed to make measurements of radioligand binding, a form of binding reporter, as detected with scintillation counting signals by Filter-based radiodetection technology.Data from the assay component NVS_GPCR_rAdra1A was analyzed into 1 assay endpoint. This assay endpoint, NVS_GPCR_rAdra1A, was analyzed in the positive analysis fitting direction relative to DMSO as the negative control and baseline of activity. Using a type of binding reporter, loss-of-signal activity can be used to understand changes in the binding as they relate to the gene Adra1a. Furthermore, this assay endpoint can be referred to as a primary readout, because the performed assay has only produced 1 assay endpoint. To generalize the intended target to other relatable targets, this assay endpoint is annotated to the gpcr intended target family, where the subfamily is rhodopsin-like receptor.
rat Adrenergic, Alpha 1A Receptor (Adra1A), Adra1a (gene 29412), sequence (P43140 whole entry, looked up): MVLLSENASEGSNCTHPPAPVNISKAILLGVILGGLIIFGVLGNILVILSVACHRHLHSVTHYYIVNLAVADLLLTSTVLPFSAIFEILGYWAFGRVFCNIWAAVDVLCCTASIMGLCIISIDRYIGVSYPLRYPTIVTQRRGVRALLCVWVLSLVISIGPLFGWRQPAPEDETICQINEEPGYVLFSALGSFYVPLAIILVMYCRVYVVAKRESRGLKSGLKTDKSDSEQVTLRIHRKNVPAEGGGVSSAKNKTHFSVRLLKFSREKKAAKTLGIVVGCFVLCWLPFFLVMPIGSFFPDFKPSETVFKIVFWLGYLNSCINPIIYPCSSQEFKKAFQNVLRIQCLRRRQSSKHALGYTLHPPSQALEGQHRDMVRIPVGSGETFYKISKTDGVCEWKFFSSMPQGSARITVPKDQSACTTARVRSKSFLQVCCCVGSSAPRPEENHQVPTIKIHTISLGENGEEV
Binding assays used specific radioligands (tritiated, iodinated) with non-radioactive competitive displacement ligands in agonist or antagonist protocols (as indicated) and various reference compounds and inhibitors to titrate specific binding to receptors and transporters. Most enzyme assays (CYPs, kinases, phosphatases, proteases, HDACs) used recombinant protein and specific substrates (fluorescence mostly, some colorimetric and radioactive) and inhibitors, followed by a biochemical separation of substrate and product. All assays for the biochemical HTS were initially run in duplicate at a single concentration (10 uM for CYP450 assays and 25 uM for all others). […] Each assay was run with positive and negative controls, and concurrent controls on every plate. The follow-up (secondary) screen tested active chemical-pairs in concentration series, as well as a few additional assays not tested in the primary screen, some selected negative inactives, and several cases re-run in the concentration series for confirmatory purposes.
Turning to `NCc1cccc(C2CCN(C(=O)c3ccc(C#Cc4ccccc4F)o3)CC2)c1`, the compound was called inactive.

`Clc1cc(Cl)c2c(c1)N=C1CCCCCN1C2`: the AC50 is 3.54 µM (active).

Take `COc1ccc2cc(S(=O)(=O)N[C@H](CC(=O)N[C@H](Cc3ccc(CN4[C@H](C)CCC[C@@H]4C)cc3)C(=O)N(C)C(C)C)c3ccc4c(c3)OCO4)ccc2c1`: the call was inactive.

With `COc1cc(C(=O)NC2CCN(C)CC2)ccc1Nc1ncc2c(n1)N(C1CCCC1)CC(F)(F)C(=O)N2C`, the AC50 is 7.27 µM (active).

As for `O=C1c2ccccc2C(=O)N1CCc1noc(-c2ccc(CN3CCCCCC3)s2)n1`, the half-maximal activity concentration (AC50) is 5.59 µM (active).

As for `c1ccc(C[n+]2cccc3ccccc32)cc1`, the half-maximal activity concentration (AC50) is 11 µM (active).

Turning to `CN(C)c1ccc(C(=C2C=CC(=[N+](C)C)C=C2)c2ccc(N(C)C)cc2)cc1`, the AC50 was 20.9 µM (active).

As for `CCN(CC)C(=O)c1cc(S(=O)(=O)Cc2ccccc2)c(N2CCC(c3ccccc3)CC2)cc1N(CC)CCN(C)C`, the AC50 was 17.8 µM (active).

With `CN(C)C(=O)C1(N2CCCCC2)CCN(CC[C@@]2(c3ccc(Cl)c(Cl)c3)CN(C(=O)c3ccccc3)CCO2)CC1`, the AC50 is 10.1 µM (active).

Another test deals with rat Adrenergic, Alpha 1B Receptor (Adra1B), gene 24173. The test is described as follows: NVS_GPCR_rAdra1B: NovaScreen (NVS) G Protein-Coupled Receptor Assay for rat Adrenergic, Alpha 1B Receptor (Adra1B) (AID 2283297). In a few lines:
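Rat liver membranes, radioligand displacement with filter-based scintillation detection, 1 h incubation. Primary screen in duplicate at 25 uM; actives retested in concentration series; activity relative to DMSO.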
As for `NCc1cccc(C2CCN(C(=O)c3ccc(C#Cc4ccccc4F)o3)CC2)c1`, the concentration at half-maximal activity (AC50) is 25 µM (active).

With `Clc1cc(Cl)c2c(c1)N=C1CCCCCN1C2`, the half-maximal activity concentration (AC50) is 5.42 µM (active).

With `COc1ccc2cc(S(=O)(=O)N[C@H](CC(=O)N[C@H](Cc3ccc(CN4[C@H](C)CCC[C@@H]4C)cc3)C(=O)N(C)C(C)C)c3ccc4c(c3)OCO4)ccc2c1`, the half-maximal activity concentration (AC50) is 23.9 µM (active).

Regarding `COc1cc(C(=O)NC2CCN(C)CC2)ccc1Nc1ncc2c(n1)N(C1CCCC1)CC(F)(F)C(=O)N2C`, the AC50 is 15.5 µM (active).

In the case of `Cc1occc1C(=O)Nc1ccc(C(=O)N2CCC(F)(F)/C(=C\C(=O)N3CCC(N4CCCCC4)CC3)c3ccccc32)cc1`, the half-maximal activity concentration (AC50) is 3.24 µM (active).

For `CCCCOC(=O)c1ccc(O)cc1`, the compound was classed as inactive.

In the case of `CCN(CC)C(=O)c1cc(S(=O)(=O)Cc2ccccc2)c(N2CCC(c3ccccc3)CC2)cc1N(CC)CCN(C)C`, the AC50 was 6.1 µM (active).

On to `COc1cccc([C@H](O)C2CCN(CCc3ccc(F)cc3)CC2)c1OC`, for which the half-maximal activity concentration (AC50) is 0.26 µM (active).

On to `CN(C)C(=O)C1(N2CCCCC2)CCN(CC[C@@]2(c3ccc(Cl)c(Cl)c3)CN(C(=O)c3ccccc3)CCO2)CC1`, for which the half-maximal activity concentration (AC50) is 5.65 µM (active).

The target of the next test is rat Adrenergic Receptor, Beta (Adrb), Non-selective Binding, Adrb1 (gene 24925) (UniProt P18090). Kind of test: NVS_GPCR_rAdrb_NonSelective: NovaScreen (NVS) G Protein-Coupled Receptor Assay for rat Adrenergic Receptor, Beta (Adrb), Non-selective Binding (AID 2283298). In a few lines:
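Non-selective beta-adrenergic radioligand binding in rat cortical membranes, 1 h incubation, filter-based scintillation read-out. Primary screen 25 uM in duplicate; hits retested in concentration-response up to 50 uM, DMSO baseline.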
Consider `CC[C@H](NC(=O)c1cc(F)ccc1NS(=O)(=O)c1cccc2cccnc12)c1ccccc1`, for which the call was inactive.

With `CCCCCCCCN(C)CCCCCCCC`, the call was inactive.

In the case of `CN(C)c1ccc(C(=C2C=CC(=[N+](C)C)C=C2)c2ccc(N(C)C)cc2)cc1`, the half-maximal activity concentration (AC50) is 17.3 µM (active).

As for `CN(C)C(=O)C1(N2CCCCC2)CCN(CC[C@@]2(c3ccc(Cl)c(Cl)c3)CN(C(=O)c3ccccc3)CCO2)CC1`, the AC50 was 6.63 µM (active).
